# Results reported in article PMC7862700, “An all-to-all approach to the identification of sequence-specific readers for epigenetic DNA modifications on cytosine”.
# Columns and labels:
# Experiment in all cases: DAPPL (digital affinity profiling via proximity ligation, sequencing); 10 mM Tris-HCl pH 7.5, 50 mM NaCl, 1 mM DTT, 4% glycerol, room temperature, 30 min; GST-TFs on glutathione beads, 16-mer random dsDNA library, 0.1% formaldehyde crosslink after washing; high values mean tight binding
# FLI1 = target: T1, FLI1 (Homo sapiens, UniProt Q01543 1-452); conditions: protein: recombinant; tags: N-terminal GST; dsDNA, one strand shown
# T1 sequence: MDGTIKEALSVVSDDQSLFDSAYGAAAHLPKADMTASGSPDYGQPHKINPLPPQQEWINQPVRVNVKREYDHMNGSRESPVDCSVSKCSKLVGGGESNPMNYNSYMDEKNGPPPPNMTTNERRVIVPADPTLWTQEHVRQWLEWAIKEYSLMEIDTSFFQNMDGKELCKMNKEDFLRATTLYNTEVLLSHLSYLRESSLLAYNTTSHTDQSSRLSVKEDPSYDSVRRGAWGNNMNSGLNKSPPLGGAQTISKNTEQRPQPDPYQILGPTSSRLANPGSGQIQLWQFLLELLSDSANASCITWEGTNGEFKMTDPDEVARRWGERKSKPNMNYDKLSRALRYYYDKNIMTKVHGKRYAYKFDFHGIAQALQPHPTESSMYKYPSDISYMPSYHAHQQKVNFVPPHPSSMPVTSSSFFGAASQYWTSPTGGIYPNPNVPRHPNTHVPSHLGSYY
# Summary of the method: (§1)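 A tag-only sample was pooled with DNA-barcoded human transcription factors that had been expressed in yeast as GST fusions and captured on glutathione beads. The pools were incubated for 30 min at room temperature with 200 nmole of a random double-stranded 16-mer DNA library in Tris/NaCl/DTT/glycerol buffer, then washed, crosslinked with 0.1% formaldehyde, proximity-ligated (BsaI/T4 ligase, 1 h, 37 °C), PCR-amplified and sequenced on an Illumina NextSeq500. Binding signal is each hexamer's read frequency for a factor divided by its frequency for the tag-only sample.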
# ELK1 = target: T2, ELK1 (Homo sapiens, UniProt P19419 1-428); conditions: protein: recombinant; tags: N-terminal GST; dsDNA, one strand shown
# T2 sequence: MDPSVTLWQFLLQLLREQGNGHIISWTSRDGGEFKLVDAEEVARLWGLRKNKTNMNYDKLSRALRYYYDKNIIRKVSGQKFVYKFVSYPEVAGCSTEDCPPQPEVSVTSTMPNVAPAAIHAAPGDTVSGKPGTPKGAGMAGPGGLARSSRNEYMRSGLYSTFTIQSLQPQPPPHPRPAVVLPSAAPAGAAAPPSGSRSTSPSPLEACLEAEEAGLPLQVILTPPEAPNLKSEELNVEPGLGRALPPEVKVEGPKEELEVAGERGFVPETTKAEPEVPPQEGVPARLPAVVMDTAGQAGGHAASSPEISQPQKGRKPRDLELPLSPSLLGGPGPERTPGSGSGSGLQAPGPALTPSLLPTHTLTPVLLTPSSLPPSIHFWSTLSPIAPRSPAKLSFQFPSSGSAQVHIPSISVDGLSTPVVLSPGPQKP
# Summary of the method: as §1
# GABPA = target: T3, GABPA (Homo sapiens, UniProt Q06546 1-454); conditions: protein: recombinant; tags: N-terminal GST; dsDNA, one strand shown
# T3 sequence: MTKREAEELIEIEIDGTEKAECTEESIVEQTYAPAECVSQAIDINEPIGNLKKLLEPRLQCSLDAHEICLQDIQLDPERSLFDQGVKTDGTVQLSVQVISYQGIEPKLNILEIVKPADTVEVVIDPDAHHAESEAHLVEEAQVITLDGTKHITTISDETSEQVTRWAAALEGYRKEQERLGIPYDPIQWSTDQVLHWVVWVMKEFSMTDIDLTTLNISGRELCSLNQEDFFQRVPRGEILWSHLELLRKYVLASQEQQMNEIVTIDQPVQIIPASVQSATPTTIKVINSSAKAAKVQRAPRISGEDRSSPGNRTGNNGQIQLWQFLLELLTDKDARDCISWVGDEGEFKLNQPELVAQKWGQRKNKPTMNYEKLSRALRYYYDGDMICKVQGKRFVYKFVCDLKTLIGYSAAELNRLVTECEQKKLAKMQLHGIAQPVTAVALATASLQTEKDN
# Summary of the method: as §1
# ERG = target: T4, ERG (Homo sapiens, UniProt P11308 1-479); conditions: protein: recombinant; tags: N-terminal GST; dsDNA, one strand shown
# T4 sequence: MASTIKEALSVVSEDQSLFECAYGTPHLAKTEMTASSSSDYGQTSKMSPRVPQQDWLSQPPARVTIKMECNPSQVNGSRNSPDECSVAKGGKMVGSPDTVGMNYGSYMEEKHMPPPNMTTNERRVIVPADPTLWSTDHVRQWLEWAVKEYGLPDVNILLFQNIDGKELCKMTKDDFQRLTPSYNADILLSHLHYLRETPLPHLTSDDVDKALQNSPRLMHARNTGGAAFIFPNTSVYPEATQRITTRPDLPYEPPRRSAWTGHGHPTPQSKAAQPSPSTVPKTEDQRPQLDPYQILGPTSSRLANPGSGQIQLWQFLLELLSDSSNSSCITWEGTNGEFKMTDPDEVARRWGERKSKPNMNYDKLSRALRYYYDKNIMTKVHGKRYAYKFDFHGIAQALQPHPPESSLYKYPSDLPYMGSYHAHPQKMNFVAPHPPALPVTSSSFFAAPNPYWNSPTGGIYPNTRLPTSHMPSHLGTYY
# Summary of the method: as §1
# ELF1 = ELF1 (Homo sapiens, UniProt P32519 1-619); conditions: protein: recombinant; tags: N-terminal GST; dsDNA, one strand shown
# Sequence of ELF1 (P32519 whole entry): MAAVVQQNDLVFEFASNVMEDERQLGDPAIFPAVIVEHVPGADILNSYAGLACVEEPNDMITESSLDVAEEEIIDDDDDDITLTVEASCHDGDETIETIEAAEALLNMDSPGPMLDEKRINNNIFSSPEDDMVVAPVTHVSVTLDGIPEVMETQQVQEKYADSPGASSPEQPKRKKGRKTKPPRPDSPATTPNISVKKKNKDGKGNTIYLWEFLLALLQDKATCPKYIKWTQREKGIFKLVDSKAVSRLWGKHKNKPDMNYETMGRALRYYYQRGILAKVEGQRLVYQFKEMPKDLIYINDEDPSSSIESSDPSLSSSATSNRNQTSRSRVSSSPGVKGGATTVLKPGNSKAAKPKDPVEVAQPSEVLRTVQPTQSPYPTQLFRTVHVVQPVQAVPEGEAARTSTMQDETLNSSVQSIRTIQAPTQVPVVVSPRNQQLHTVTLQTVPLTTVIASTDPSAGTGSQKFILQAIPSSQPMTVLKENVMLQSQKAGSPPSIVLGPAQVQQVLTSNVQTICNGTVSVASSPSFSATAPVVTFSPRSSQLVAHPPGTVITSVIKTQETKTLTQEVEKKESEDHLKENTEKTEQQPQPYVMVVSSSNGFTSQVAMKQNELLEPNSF
# Summary of the method: as §1
# EHF = target: T5, EHF (Homo sapiens, UniProt Q9NZC4 1-300); conditions: protein: recombinant; tags: N-terminal GST; dsDNA, one strand shown
# T5 sequence: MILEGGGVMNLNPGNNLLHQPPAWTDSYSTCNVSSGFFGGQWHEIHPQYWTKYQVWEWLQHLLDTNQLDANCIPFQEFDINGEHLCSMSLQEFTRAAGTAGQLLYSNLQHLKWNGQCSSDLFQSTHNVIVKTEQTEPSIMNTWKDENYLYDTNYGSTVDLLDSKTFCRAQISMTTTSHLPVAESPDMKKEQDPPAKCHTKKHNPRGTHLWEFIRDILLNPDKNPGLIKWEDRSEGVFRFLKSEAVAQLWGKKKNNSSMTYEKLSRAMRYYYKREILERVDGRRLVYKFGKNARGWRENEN
# Summary of the method: as §1
# SPI1 = SPI1 (Homo sapiens, UniProt P17947 1-270); conditions: protein: recombinant; tags: N-terminal GST; dsDNA, one strand shown
# Summary of the method: as §1
# SPIB = SPIB (Homo sapiens, UniProt Q01892 1-262); conditions: protein: recombinant; tags: N-terminal GST; dsDNA, one strand shown
# Sequence of SPIB (Q01892 whole entry): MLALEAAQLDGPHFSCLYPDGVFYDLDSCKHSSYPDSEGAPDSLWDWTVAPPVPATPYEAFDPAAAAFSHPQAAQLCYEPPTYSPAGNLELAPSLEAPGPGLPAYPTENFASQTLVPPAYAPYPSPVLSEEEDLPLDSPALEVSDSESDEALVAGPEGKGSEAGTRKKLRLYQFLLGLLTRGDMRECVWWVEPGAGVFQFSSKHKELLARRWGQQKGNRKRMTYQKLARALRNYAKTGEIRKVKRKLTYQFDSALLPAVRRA
# Summary of the method: as §1
# FEV = target: T6, FEV (Homo sapiens, UniProt Q99581 1-238); conditions: protein: recombinant; tags: N-terminal GST; dsDNA, one strand shown
# T6 sequence: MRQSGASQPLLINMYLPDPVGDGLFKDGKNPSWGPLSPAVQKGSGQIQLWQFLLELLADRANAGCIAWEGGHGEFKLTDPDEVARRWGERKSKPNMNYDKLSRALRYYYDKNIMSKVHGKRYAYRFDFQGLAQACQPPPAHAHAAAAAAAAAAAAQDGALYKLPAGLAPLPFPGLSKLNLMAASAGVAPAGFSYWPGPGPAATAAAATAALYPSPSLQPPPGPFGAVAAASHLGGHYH
# Summary of the method: as §1
# ETV5 = ETV5 (Homo sapiens, UniProt P41161 1-510); conditions: protein: recombinant; tags: N-terminal GST; dsDNA, one strand shown
# Sequence of ETV5 (P41161 whole entry): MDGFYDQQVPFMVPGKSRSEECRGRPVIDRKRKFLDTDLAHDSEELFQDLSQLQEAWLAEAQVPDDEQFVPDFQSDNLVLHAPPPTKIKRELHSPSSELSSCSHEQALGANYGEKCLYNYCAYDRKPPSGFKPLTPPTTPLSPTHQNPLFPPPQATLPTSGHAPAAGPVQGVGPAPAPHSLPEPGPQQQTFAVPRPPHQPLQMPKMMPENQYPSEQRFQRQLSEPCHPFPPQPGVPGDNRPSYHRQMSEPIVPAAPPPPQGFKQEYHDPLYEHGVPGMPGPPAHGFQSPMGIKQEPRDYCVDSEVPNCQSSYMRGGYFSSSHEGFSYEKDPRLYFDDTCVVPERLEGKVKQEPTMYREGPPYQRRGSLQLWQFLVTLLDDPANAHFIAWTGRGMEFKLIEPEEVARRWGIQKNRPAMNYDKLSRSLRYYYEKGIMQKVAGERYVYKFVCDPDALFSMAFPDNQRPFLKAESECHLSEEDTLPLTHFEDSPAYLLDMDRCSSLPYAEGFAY
# Summary of the method: as §1
# HSF1 = HSF1 (Homo sapiens, UniProt Q00613 1-529); conditions: protein: recombinant; tags: N-terminal GST; chain copies: 3; dsDNA, one strand shown
# Sequence of HSF1 (Q00613 whole entry): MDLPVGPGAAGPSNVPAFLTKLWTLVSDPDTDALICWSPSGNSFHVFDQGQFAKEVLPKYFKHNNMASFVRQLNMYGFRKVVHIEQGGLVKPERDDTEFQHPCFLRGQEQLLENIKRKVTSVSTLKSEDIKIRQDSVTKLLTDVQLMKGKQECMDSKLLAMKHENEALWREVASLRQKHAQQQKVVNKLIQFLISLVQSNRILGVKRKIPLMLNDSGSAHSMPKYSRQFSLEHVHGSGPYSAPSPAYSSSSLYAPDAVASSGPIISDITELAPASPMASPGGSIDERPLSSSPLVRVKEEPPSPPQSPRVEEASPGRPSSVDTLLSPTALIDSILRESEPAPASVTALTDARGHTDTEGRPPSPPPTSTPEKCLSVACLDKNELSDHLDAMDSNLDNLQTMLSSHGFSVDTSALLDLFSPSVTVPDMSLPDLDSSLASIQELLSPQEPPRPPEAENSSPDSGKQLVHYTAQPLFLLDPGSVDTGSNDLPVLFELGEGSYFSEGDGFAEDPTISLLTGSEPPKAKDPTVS
# Summary of the method: as §1
# SPIC = target: T7, SPIC (Homo sapiens, UniProt Q8N5J4 1-248); conditions: protein: recombinant; tags: N-terminal GST; dsDNA, one strand shown
# T7 sequence: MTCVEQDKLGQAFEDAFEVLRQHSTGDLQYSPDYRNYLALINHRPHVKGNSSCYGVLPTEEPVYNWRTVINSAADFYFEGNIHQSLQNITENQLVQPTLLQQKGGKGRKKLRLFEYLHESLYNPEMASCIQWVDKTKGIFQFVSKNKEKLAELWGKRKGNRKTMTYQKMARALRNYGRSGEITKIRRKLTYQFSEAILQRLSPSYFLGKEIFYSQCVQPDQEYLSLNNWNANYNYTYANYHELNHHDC
# Summary of the method: as §1
# ELF4 = ELF4 (Homo sapiens, UniProt Q99607 1-663); conditions: protein: recombinant; tags: N-terminal GST; dsDNA, one strand shown
# Sequence of ELF4 (Q99607 whole entry): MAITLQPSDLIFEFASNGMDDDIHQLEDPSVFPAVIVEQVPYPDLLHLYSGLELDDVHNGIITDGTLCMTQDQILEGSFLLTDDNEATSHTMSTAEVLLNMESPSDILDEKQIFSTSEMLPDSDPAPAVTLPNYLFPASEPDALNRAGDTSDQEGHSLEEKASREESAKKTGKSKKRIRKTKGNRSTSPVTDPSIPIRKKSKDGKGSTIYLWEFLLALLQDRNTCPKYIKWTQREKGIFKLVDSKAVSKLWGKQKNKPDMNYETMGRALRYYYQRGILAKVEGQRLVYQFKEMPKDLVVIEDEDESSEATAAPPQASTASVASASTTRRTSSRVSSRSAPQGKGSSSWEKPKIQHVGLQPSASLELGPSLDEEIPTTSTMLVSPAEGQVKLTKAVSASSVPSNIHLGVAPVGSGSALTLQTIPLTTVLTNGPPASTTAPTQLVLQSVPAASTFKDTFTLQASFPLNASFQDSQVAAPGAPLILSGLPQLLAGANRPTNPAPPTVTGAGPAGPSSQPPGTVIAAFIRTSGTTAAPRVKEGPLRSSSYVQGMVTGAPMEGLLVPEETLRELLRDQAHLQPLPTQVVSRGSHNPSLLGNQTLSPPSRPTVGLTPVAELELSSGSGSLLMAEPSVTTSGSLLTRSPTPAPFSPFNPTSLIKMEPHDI
# Summary of the method: as §1
# ELK4 = target: T8, ELK4 (Homo sapiens, UniProt P28324-2 1-405); conditions: protein: recombinant; tags: N-terminal GST; dsDNA, one strand shown
# T8 sequence: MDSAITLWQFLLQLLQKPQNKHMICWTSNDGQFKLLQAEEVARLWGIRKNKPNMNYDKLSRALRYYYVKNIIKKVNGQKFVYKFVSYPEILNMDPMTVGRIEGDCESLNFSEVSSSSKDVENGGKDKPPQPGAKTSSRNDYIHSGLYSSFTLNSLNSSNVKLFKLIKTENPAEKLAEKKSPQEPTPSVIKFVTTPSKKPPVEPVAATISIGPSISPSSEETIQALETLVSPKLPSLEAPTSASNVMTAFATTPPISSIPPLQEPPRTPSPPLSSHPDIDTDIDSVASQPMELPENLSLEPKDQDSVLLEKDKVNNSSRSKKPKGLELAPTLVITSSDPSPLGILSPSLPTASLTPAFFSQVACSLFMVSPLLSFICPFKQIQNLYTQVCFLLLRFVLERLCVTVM
# Summary of the method: as §1
# ETV2 = target: T9, ETV2 (Homo sapiens, UniProt O00321 1-342); conditions: protein: recombinant; tags: N-terminal GST; dsDNA, one strand shown
# T9 sequence: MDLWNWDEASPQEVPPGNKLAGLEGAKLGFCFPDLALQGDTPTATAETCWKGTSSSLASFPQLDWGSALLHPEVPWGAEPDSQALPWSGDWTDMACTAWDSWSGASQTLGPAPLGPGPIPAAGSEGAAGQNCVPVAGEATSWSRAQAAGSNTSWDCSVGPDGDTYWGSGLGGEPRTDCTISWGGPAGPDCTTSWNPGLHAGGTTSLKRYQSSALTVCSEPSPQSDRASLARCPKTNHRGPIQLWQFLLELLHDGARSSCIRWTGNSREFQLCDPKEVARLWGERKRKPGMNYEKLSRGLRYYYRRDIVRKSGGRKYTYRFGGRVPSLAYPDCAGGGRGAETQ
# Summary of the method: as §1
# ELF3 = target: T10, ELF3 (Homo sapiens, UniProt P78545 1-371); conditions: protein: recombinant; tags: N-terminal GST; dsDNA, one strand shown
# T10 sequence: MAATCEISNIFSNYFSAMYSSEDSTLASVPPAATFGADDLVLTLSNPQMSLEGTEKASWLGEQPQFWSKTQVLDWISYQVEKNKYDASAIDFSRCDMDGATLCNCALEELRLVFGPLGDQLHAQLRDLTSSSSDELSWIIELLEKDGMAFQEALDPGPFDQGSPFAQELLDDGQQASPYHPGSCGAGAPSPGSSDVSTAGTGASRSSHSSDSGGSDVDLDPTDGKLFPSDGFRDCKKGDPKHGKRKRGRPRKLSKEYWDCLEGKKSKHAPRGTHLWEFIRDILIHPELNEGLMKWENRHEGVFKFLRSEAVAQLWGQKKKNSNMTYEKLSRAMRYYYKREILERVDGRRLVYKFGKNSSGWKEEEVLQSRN
# Summary of the method: as §1
# CRX = CRX (Homo sapiens, UniProt O43186 1-299); conditions: protein: recombinant; tags: N-terminal GST; dsDNA, one strand shown
# Sequence of CRX (O43186 whole entry): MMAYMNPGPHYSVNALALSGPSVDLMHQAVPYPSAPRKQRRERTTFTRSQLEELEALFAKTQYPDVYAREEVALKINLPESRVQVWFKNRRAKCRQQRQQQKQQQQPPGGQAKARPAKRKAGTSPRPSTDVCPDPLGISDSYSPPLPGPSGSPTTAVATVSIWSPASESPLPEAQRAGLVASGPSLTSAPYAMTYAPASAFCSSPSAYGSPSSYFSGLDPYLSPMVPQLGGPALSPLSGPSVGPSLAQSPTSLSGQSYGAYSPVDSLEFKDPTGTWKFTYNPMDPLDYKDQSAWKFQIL
# Summary of the method: as §1
# ETV1 = ETV1 (Homo sapiens, UniProt P50549 1-477); conditions: protein: recombinant; tags: N-terminal GST; dsDNA, one strand shown
# Sequence of ETV1 (P50549 whole entry): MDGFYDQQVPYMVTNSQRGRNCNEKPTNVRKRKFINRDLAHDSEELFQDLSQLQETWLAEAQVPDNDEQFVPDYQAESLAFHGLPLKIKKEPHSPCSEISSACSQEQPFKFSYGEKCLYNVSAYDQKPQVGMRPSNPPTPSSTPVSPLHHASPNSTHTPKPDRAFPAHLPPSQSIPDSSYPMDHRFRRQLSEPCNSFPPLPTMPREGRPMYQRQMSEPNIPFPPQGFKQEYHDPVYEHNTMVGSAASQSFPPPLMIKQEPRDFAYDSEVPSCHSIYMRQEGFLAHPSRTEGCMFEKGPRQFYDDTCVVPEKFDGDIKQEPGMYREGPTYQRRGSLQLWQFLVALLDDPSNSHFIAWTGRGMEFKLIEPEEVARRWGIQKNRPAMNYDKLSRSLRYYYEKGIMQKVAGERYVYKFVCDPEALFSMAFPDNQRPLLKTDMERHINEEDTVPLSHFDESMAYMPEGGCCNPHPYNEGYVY
# Summary of the method: as §1
sequence,measurement,setting,value
CTTGAA,binding signal,FLI1,"1.16 fold enrichment (6-mer frequency, TF over GST control)"
same,binding signal,ELK1,"1.24 fold enrichment (6-mer frequency, TF over GST control)"
same,binding signal,GABPA,"1.09 fold enrichment (6-mer frequency, TF over GST control)"
same,binding signal,ERG,"1.12 fold enrichment (6-mer frequency, TF over GST control)"
same,binding signal,ELF1,"1.2 fold enrichment (6-mer frequency, TF over GST control)"
same,binding signal,EHF,"1.18 fold enrichment (6-mer frequency, TF over GST control)"
same,binding signal,SPI1,"1.13 fold enrichment (6-mer frequency, TF over GST control)"
same,binding signal,SPIB,"1.17 fold enrichment (6-mer frequency, TF over GST control)"
same,binding signal,FEV,"1.05 fold enrichment (6-mer frequency, TF over GST control)"
same,binding signal,ETV5,"1.09 fold enrichment (6-mer frequency, TF over GST control)"
same,binding signal,HSF1,"1.26 fold enrichment (6-mer frequency, TF over GST control)"
same,binding signal,SPIC,"1.09 fold enrichment (6-mer frequency, TF over GST control)"
same,binding signal,ELF4,"1.19 fold enrichment (6-mer frequency, TF over GST control)"
same,binding signal,ELK4,"1.22 fold enrichment (6-mer frequency, TF over GST control)"
same,binding signal,ETV2,"1.11 fold enrichment (6-mer frequency, TF over GST control)"
same,binding signal,ELF3,"1.08 fold enrichment (6-mer frequency, TF over GST control)"
same,binding signal,CRX,"1.16 fold enrichment (6-mer frequency, TF over GST control)"
same,binding signal,ETV1,"1.09 fold enrichment (6-mer frequency, TF over GST control)"
